This passage reports outcome and AC50 results from PubChem BioAssay (EPA / NIEHS).

Calls of active or inactive are those of the source. The calls were made as follows: active = hit-call score of the fitted dose curve at least 0.9, where 1 is the maximum; inactive = score below 0.9.

One test in a line: ATG_TA_CIS: Attagene CIS-FACTORIAL HepG2 Assay for human TA Basal Promoter (AID 2282964). Conditions: HepG2 Attagene CIS-factorial TA basal promoter reporter; actives raise or lower the signal. The gist of the method: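 Cis-factorial format in HepG2: reporters report endogenous factors, not chimeric Gal4 fusions. After 24 h treatment, reporter transcripts were measured by RT-PCR-capillary electrophoresis fluorescence, analysed bidirectionally versus DMSO.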
Take `CCCCC(CC)CCC(CC(C)C)OS(=O)(=O)O` (stereo not drawn): the outcome was inactive.
Consider `[Cl][Bi]([Cl])([c]1ccccc1)([c]1ccccc1)[c]1ccccc1`, for which the call was inactive.
Still for that read-out and setting: the result for `CC1=Nc2ccc3ccccc3c2C1(C)C` reads “inactive”; that for `O=c1c2ccccc2nnn1CCl`, “inactive”; that for `CN(C)c1ccc(N=Nc2ccccc2C(=O)O)cc1`, “inactive”.
Turning to `S=C(NC1CCCCC1)NC1CCCCC1`, the compound was called inactive.
In the case of `COc1cc(NC(=O)CC(C)=O)c(OC)cc1Cl`, the compound was classed as inactive.
For `O=C(/C=C/C=C/c1ccc2c(c1)OCO2)N1CCCCC1`, the AC50 is 66.9 µM (active).
As for `CC(C)COC(=O)C=Cc1ccccc1`, the compound was classed as inactive.
On the same count and under the same terms, next, `CCN(CCO)c1cccc(C)c1`: “inactive”; `C=C[Si](OC(C)=O)(OC(C)=O)OC(C)=O`: “inactive”; `CCCC(=O)OCc1ccccc1`: “inactive”.
In the case of `O=C(Cl)c1cc(C(=O)Cl)cc(C(=O)Cl)c1`, the call was inactive.
Same read-out and setting: next, `CC(=O)OCC(C)OC(C)=O` (stereo not drawn): “inactive”; `Nc1cccc(C(F)(F)F)c1`: “inactive”; `Cc1cc(=O)n(-c2ccccc2)n1C`: “inactive”.
For `Cc1ccc(N/N=c2\c(=O)cc/c(=N/Nc3ccc(S(=O)(=O)O)cc3)c2=O)c(C)c1`, the result was inactive.
In the case of `CCC(Cc1ccccc1)(C(=O)c1ccc(N2CCOCC2)cc1)N(C)C` (stereo not drawn), the AC50 is 30.2 µM (active).
As for `Cc1cc(C)c(C)c(C)c1`, the compound was called inactive.
On to `CC(C)CC(O)Cc1ccccc1` (stereo not drawn), for which the call was inactive.
`C=C(C)C(=O)OCCOc1ccccc1`: the call was inactive.
As for `CCCOCCOCCOCCO`, the compound was classed as inactive.
Regarding `C=CCCCCCCCCC(=O)OCCCC`, the compound was called inactive.

A further test is described as follows: ATG_TCF_b_cat_CIS: Attagene CIS-FACTORIAL HepG2 Assay for human T-Cell-Factor with beta-catenin (TCF/b-cat) (AID 2282965). Particulars: HepG2 TCF/beta-catenin cis-reporter transcription, actives raise or lower the signal. The gist of the method:
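Endogenous TCF/LEF activity read as reporter transcript level via RT-PCR and capillary electrophoresis fluorescence in transfected HepG2, 24 h exposure; gain or loss of signal fitted against DMSO controls.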
With `[Cl][Nd]([Cl])[Cl]`, the result was inactive.
Take `CC/C=C\C/C=C\C/C=C\CCCCCCCC(=O)O`: the AC50 is 53.6 µM (active).
As for `CCOC(=O)CC`, the compound was called inactive.
Regarding `Nc1ccc(-c2ccc(F)cc2)cc1`, the compound was classed as inactive.
Still for that read-out and setting: next, `CC(=O)Oc1ccc(C(C)=O)cc1`: “inactive”; `O=C(Nc1ccccc1)c1ccccc1O`: “inactive”.
In the case of `CC(C)c1ccc(C#N)cc1`, the compound was classed as inactive.
With `CCCCCCCCCCC=CC#N`, the outcome was inactive.
For the compound `O=C1OC(=O)c2cc(Oc3ccc4c(c3)C(=O)OC4=O)ccc21`, the result was inactive.
Take `COc1cc(C)ccc1C(C)C`: the compound was classed as inactive.
On the same count and under the same terms, the result for `Cc1cccc(N)n1` reads “inactive”.
Take `O=S(=O)(O)CC(O)CCl` (stereo not drawn): the result was inactive.
The same measure, in the same setting: next, `COc1ccc([C@@H]2CC(=O)c3c(O)cc(O[C@@H]4O[C@H](CO[C@@H]5O[C@@H](C)[C@H](O)[C@@H](O)[C@H]5O)[C@@H](O)[C@H](O)[C@H]4O)cc3O2)cc1OC`: “inactive”.
With `c1cc(N(CC2CO2)CC2CO2)ccc1OCC1CO1` (stereo not drawn), the AC50 was 12.6 µM (active).
As to `CCCCC(CC)CCC(CC(C)C)OS(=O)(=O)O` (stereo not drawn), the result was inactive.
Turning to `[Cl][Bi]([Cl])([c]1ccccc1)([c]1ccccc1)[c]1ccccc1`, the AC50 was 5.75 µM (active).
Consider `O=C(O)C(c1ccc(Cl)cc1)c1ccc(Cl)cc1`, for which the compound was classed as inactive.
For the compound `CC1=Nc2ccc3ccccc3c2C1(C)C`, the compound was classed as inactive.
As for `CN(C)c1ccc(N=Nc2ccccc2C(=O)O)cc1`, the AC50 is 31.4 µM (active).
Take `S=C(NC1CCCCC1)NC1CCCCC1`: the outcome was inactive.
For `O=C(/C=C/C=C/c1ccc2c(c1)OCO2)N1CCCCC1`, the compound was called inactive.
Regarding `CC(C)COC(=O)C=Cc1ccccc1`, the outcome was inactive.
`CCN(CCO)c1cccc(C)c1`: the result was inactive.
For the compound `C=C[Si](OC(C)=O)(OC(C)=O)OC(C)=O`, the call was inactive.
Take `CCCC(=O)OCc1ccccc1`: the outcome was inactive.
For the compound `O=C(Cl)c1cc(C(=O)Cl)cc(C(=O)Cl)c1`, the compound was classed as inactive.
On to `CC(=O)OCC(C)OC(C)=O` (stereo not drawn), for which the outcome was inactive.
Still for that read-out and setting: next, `Nc1cccc(C(F)(F)F)c1`: “inactive”; `Cc1cc(=O)n(-c2ccccc2)n1C`: “inactive”; `Cc1cc(C)c(C)cc1C`: “inactive”.
As for `CCC(Cc1ccccc1)(C(=O)c1ccc(N2CCOCC2)cc1)N(C)C` (stereo not drawn), the AC50 was 49.8 µM (active).
With `CC(C)CC(O)Cc1ccccc1` (stereo not drawn), the compound was called inactive.
Take `C=C(C)C(=O)OCCOc1ccccc1`: the result was inactive.
In the case of `CCCOCCOCCOCCO`, the call was inactive.
Turning to `C=CCCCCCCCCC(=O)OCCCC`, the compound was classed as inactive.
